Assay outcomes deposited in PubChem BioAssay by The Scripps Research Institute Molecular Screening Center.
TEAD-YAP block: TEAD-YAP interaction inhibition; HEK-TIYL cells, TEAD-Gal4/YAP UAS-luciferase luminescence; inhibition, % at 9.12 µM; actives 1.4% (n = 640,000); AID 1259422; in the data active = inhibition above about 32%;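 also: 0% = median of test compound wells and 100% = reference inhibitor wells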
FBW7 activator: activators of human E3 ligase FBW7; Q969H0; AlphaScreen FBW7–phospho-cyclin E peptide binding, activator screen; normalized activity (activation), % at 26.1 µM; actives 0.13% (n = 650,000); AID 1259310; in the data active = normalized activity above about 1.9%;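 also: purified mutant Fbw7 with reduced substrate affinity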
MITF inh: human MITF inhibition, primary screen; O75030; AlphaScreen MITF homodimerization, bead proximity signal; inhibition, % at 2.6 µM; actives 0.91% (n = 650,000); in the data active = inhibition above about 50%;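 also: 0% = vehicle wells with protein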
GPR151 ag: activators of human GPR151; Q8TDV0; PathHunter beta-arrestin GPR151 cells, luminescence; activation, % at 11.2 µM; actives 1% (n = 650,000); AID 1508602; in the data active = activation above about 4.9%;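 also: 0% = median of compound wells and 100% = cells with positive control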
Target sequence (Q8TDV0 whole entry, looked up): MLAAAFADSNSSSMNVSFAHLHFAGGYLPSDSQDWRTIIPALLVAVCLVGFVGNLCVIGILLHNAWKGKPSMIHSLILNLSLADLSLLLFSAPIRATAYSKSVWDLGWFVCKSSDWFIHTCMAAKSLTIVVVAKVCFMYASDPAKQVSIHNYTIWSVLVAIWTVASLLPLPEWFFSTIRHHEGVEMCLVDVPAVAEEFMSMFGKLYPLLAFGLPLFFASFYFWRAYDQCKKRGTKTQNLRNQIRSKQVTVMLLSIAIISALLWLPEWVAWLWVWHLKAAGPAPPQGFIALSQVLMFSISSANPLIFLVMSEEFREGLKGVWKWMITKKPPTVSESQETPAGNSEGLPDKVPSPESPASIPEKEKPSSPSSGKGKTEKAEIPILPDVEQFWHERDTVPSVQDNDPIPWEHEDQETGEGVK
Active calls of the source: *. This is a sample that favours compounds with a hit; in the whole collection about 3.5% have one here.

SMILES | TEAD-YAP block | FBW7 activator | MITF inh | GPR151 ag
N#C/C(=C(/O)COC(=O)c1ccccc1O)c1nc2ccccc2[nH]1 | 4 | 0 | 0 | 1
Cc1cccc(NC(=O)c2cc(C(C)C)n(-c3nc4ccccc4s3)n2)n1 | -2 | 0 | 1 | 0
Cc1cc(C)cc(-n2nnc3c(=O)n(Cc4ccc(Cl)c(Cl)c4)cnc32)c1 | 4 | 0 | 15 | -1
CCOc1ccc(S(=O)(=O)Nc2cc(C)ccc2OC)cc1 | 53* | 1 | 7 | 1
O=C(Nc1ccc2ncsc2c1)c1ccc2c(c1)OCCO2 | 86* | 0 | 3 | -8
CCOc1ccc(-c2cc(N)n(S(=O)(=O)c3ccc(F)cc3)n2)cc1 | -5 | 0 | 0 | 1
CC(C)(CO)NCC(O)COCc1ccc(Cl)cc1 (centres undefined) | 7 | 1 | -5 | 0
Cc1cccc(C)c1-n1c(SCc2ccccc2F)nc2c(sc(=S)n2-c2c(C)cccc2C)c1=O | 41* | 0 | 0 | 2
CC(=O)N(C1=C(N2CCOCC2)C(=O)c2ccccc2C1=O)c1ccc(Cl)c(Cl)c1 | 40* | 0 | 117* | -3
CCCCCCC1(O)C(C)C(c2ccc(N(C)C)cc2)NC(c2ccc(N(C)C)cc2)C1C (centres undefined) | -11 | -1 | 61* | 0
O=C(CN1CCCc2ccccc21)N/N=C/c1ccc(Cl)cc1 | 36* | 0 | -7 | 0
Cc1ccccc1NC(=O)c1c(Cl)nc(Cl)c(Cl)c1Cl | 64* | 1 | 14 | -1
COc1cc(NC(=O)c2cccc(-n3cc(N(C)c4nnnn4-c4ccccc4)cn3)c2)ccc1N1CCOCC1 | 38* | 0 | 1 | 1
CNc1ccccc1C(=O)OCc1ccc(Cl)cc1 | -20 | 0 | -1 | -1
COCc1cc(C)nc2sc(C(=O)Nc3ccc(C#N)cc3)c(N)c12 | -4 | 0 | 7 | 1
O=C1CCCN1CCCNc1nc(NC2CC2)c2ncn(-c3ccccc3)c2n1 | 42* | 0 | 5 | -2
COc1ccc(C2NC(=O)NC(C)=C2C(=O)OCc2ccc3c(c2)OCO3)cc1 (centres undefined) | 67* | 0 | -4 | 1
CC(=O)c1ccc(S(=O)(=O)N(C)CC(=O)/C=C2/N(C)c3ccccc3C2(C)C)cc1 | 38* | 0 | 4 | 1
CC(C)Cc1nnc(NC(=O)CC(C)(C)C)s1 | -9 | 2.1* | 16 | 0
Nc1nc(Nc2ccc3ncccc3c2)nc2c1ncn2-c1ccccc1 | 33* | 52* | -10 | 1
CC(=O)NC(Nc1nnc(-c2ccc(C)cc2)s1)C(Cl)(Cl)Cl (centres undefined) | 49* | 0 | 8 | -1
CC1(C)CC(=O)C2=C(C1)Nc1ccc3ncccc3c1C2c1cn[nH]c1-c1ccc(F)cc1 (centres undefined) | 35* | 0 | -2 | -1
O=C(CCn1cnc2ccccc2c1=O)N1CCN(Cc2csc(-c3ccccc3)n2)CC1 | 21 | 0 | -4 | 0
O=C(Nc1nnc(-c2cccc([N+](=O)[O-])c2)s1)c1ccc(N2C(=O)CCC2=O)cc1 | -12 | 0 | 3 | -1
CN1CCC(N(C)C(=O)/C(C#N)=C/c2ccccc2)CC1 | -9 | 0 | -14 | 0
SMILES | TEAD-YAP block | FBW7 activator | MITF inh | GPR151 ag
COc1ccc(-n2nc3c(c2NC(=O)CC(C)C)CSC3)cc1 | -7 | 0 | -1 | -1
Cc1ccc(CNC(=O)CSc2nc3ccsc3c(=O)n2CC2CCC(C(=O)O)CC2)cc1 (centres undefined) | 6 | 0 | 2 | 0
O=C(NCc1nnc(SCC(=O)N2N=C(c3cccs3)CC2c2ccc(F)cc2)n1-c1ccc(F)cc1)c1cccc(F)c1 (centres undefined) | 4 | 0 | 3 | -1
COc1cccc(S(=O)(=O)Nc2ccc3c(c2)OCCO3)c1 | 33* | 0 | 1 | 0
c1cncc(CNc2nc(Nc3ccc4ncccc4c3)nc3c2ncn3-c2ccsc2)c1 | 33* | 0 | 3 | -1
CCOC(=O)c1[nH]c2c(c1C)C(=O)CC(c1ccco1)C2 (centres undefined) | 58* | 0 | 21 | 2
O=C(NCCN1CCOCC1)c1nn2c(C(F)(F)F)cc(-c3ccccc3)nc2c1Cl | -5 | 0 | 1 | 1
N#Cc1cccc(CSc2nc3ccncc3[nH]2)c1 | 2 | 1 | 6 | -1
COc1cc(CC2(CCC(=O)NCC(C)Oc3cccnc3)CCC(=O)N2)ccc1F (centres undefined) | -4 | 2.1* | 17 | 0
Cc1ccc(S(=O)(=O)N2CCC(O)(c3cccnc3)CC2)cc1 | -1 | 0 | 33 | -1
N#Cc1cc(-c2ccnc(Nc3cccc(NC(=O)N4CCCC4)c3)n2)ccc1N1CCCC1 | 45* | 0 | 22 | 0
COc1cccc(-n2c(-c3ccc(F)cc3)n[nH]c2=S)c1 | -16 | 0 | -19 | -1
COC(=O)C1=C(NC(=O)c2ccc(F)cc2)CCS1 | -9 | 0 | -8 | -1
Cc1ccc(C(=O)Nc2cc3cc(Br)ccc3oc2=O)cc1C | -10 | 0 | -2 | -1
Cc1cc2nc(-c3ccc[nH]c3=O)[nH]c2cc1C | 86* | 0 | -11 | -11
O=C(N/N=C/c1ccc(O)cc1O)c1ccccc1O | 52* | -1 | 4 | -1
CCn1c2ccccc2c2cc(CN3CCN(S(=O)(=O)c4ccc(F)cc4)CC3)ccc21 | 7 | 0 | 27 | 0
Cc1ccc(Nc2nc(Cl)nc(Nc3ccc(C)cc3C)n2)c(C)c1 | -1 | 0 | 5 | 0
CC1Cc2ccccc2N1S(=O)(=O)c1ccc2c(c1)oc(=O)n2C (centres undefined) | 49* | 0 | -3 | 1
O=C(Nc1ccccc1)c1cccc(N2CCN(c3ccccn3)CC2)n1 | -15 | 0 | -15 | 4
Cc1ccc(N2C(=O)C(Cl)=C(Nc3cccc(O)c3)C2=O)c(C)c1 | 36* | 1 | 32 | -1
CCSc1nnc2c(n1)OC(C(=O)c1ccc(Br)cc1)Nc1ccccc1-2 (centres undefined) | -6 | 0 | -1 | 3
CC(=O)Nc1ccc(N(C)C(C)=O)cc1 | 1 | 0 | 7 | 0
CCn1c(Sc2ccc(C=O)o2)nnc1-c1ccccc1 | 8 | 1 | 12 | 1
CC(=O)NC1=NN(C(C)=O)C(C)(c2cccs2)S1 (centres undefined) | 60* | 0 | 1 | -1
Cc1cc(/C=C2\C(=O)NC(=O)N(c3cccc(F)c3)C2=O)c(C)n1C | 1 | 0 | 55* | 1
COc1ccccc1NCC(=O)N/N=C/c1c[nH]c2ccccc12 | -3 | 0 | -1 | -1
Nc1ccc2nc(/C=C/c3nc4ccc(N)cc4[nH]3)[nH]c2c1 | 16 | 0 | 20 | 2
CC(=O)Nc1ccc(Nc2nc(C)c([N+](=O)[O-])c(Nc3ccccc3)n2)cc1 | 29 | 0 | 6 | 3
CCc1cc(-c2oncc2-c2ccc(Br)cc2)c(O)cc1OC | 55* | 0 | -3 | 0
